AGP1 TOR yeast: alters AGP1-GFP fluorescence in TOR pathway yeast screen; GFP response vs DMSO, % at 10 µM; S. cerevisiae AGP1-GFP multiplex flow cytometry, 3 h; GFP as percent of DMSO wells; AID 2066; actives 0.02% (n = 320,000);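 active = GFP response relative to DMSO above a set limit, near screen average plus 3 SD, cut at about 150% in these data; inconclusive = fewer than 70 cells counted for the yeast strain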;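 note: median GFP channel fluorescence of the gated AGP1 strain per well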
CIT2-GFP yeast: yeast TOR pathway CIT2-GFP modulation. actives 0.065% (n = 320,000). AID 2029. GFP response vs DMSO, % at 10 µM. S. cerevisiae CIT2-GFP strain, flow cytometry, 3 h; 100 means same as DMSO wells;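 active = GFP response relative to DMSO above a set limit, near the screen mean plus 3 SD, cut at about 150% in these data; inconclusive = Fewer than 70 cells measured for a yeast strain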;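 note: ratio of well median GFP fluorescence to mean of DMSO wells on the plate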
RPL19A TOR yeast: yeast TOR pathway RPL19A-GFP modulation; actives 0.3% (n = 330,000); percent response vs DMSO, % at 10 µM; S. cerevisiae RPL19A-GFP strain, flow cytometry, 3 h; hits give low values; AID 2025;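 active = percent response vs DMSO below 50%; inconclusive = fewer than 70 events counted for the yeast strain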;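 note: median channel GFP fluorescence of the barcoded RPL19A-GFP strain; ratio of sample median GFP to plate DMSO average so 100% = DMSO; lower means less RPL19A-GFP as with rapamycin TOR inhibition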
LAP4 TOR yeast: modulators of TOR pathway LAP4-GFP in S. cerevisiae; S. cerevisiae LAP4-GFP multiplex, flow cytometry GFP, 3 h; median GFP as percent of DMSO wells; GFP response vs DMSO, % at 10 µM; actives 0.34% (n = 320,000);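 active = GFP response vs DMSO above a set limit, about the screen mean plus 3 SD, cut at about 150% in these data; inconclusive = under 70 cell events counted for the yeast strain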
MEP2-GFP yeast: alters MEP2-GFP fluorescence in TOR pathway yeast screen | actives 0.51% (n = 330,000) | S. cerevisiae MEP2-GFP strain, flow cytometry GFP, 3 h; 100% = DMSO control level | GFP response vs DMSO, % at 10 µM;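 active = GFP response versus DMSO above a set limit, roughly screen mean plus 3 SD, cut at about 180% in these data; inconclusive = fewer than 70 cells counted for a yeast strain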;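 note: median GFP fluorescence of the barcode-gated MEP2-GFP cells per well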
Myeloid diff MLP: myeloid differentiation induction | AID 624256 | ER-HoxA9 myeloid progenitors, lysozyme-GFP differentiation, flow cytometry | calls only at 10 µM | actives 1% (n = 360,000);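 active = normalized GFP-positive differentiation at or above the plate's own cutoff, the solvent-only control mean plus 3 SD; inconclusive = no clear call, values can overlap the other calls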;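 note: cells exposed to compound for four days before flow analysis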
Myeloid diff CP1: myeloid differentiation induction | shares compounds with Myeloid diff MLP | ER-HoxA9 myeloid progenitors, GFP/Mac1 double-positive flow | calls only | actives 2% (n = 2,300) | AID 651706;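 active = share of green or green-and-red cells above 9 and 9% in run 1 or 4 and 3% in run 2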
GFP autofluor: counter-screen for myeloid differentiation promoters: compound fluorescence. shares compounds with Myeloid diff MLP. AID 651707. fluorescence response, % (test concentration not listed). actives 7.4% (n = 2,300). ER-HoxA9 myeloid progenitors, no estrogen, GFP autofluorescence flow cytometry; vehicle wells 0%, positive control 100%;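 active = over 5% cells positive for green fluorescent reporter, or over 2% positive for both it and APC stain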;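 note: range taken on the double positive population between DMSO and positive control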
Active calls of the source: *; i = inactive; ? = inconclusive; · = no result shown; + = active, no number; [ ] = another dose, or the depositor's remark. Hits are enriched below; roughly 1.8% of the tested compounds scored in any of these assays.

SMILES	AGP1 TOR yeast	CIT2-GFP yeast	RPL19A TOR yeast	LAP4 TOR yeast	MEP2-GFP yeast	Myeloid diff MLP	Myeloid diff CP1	GFP autofluor
O=C(CSc1nc2ccccc2n1CC(=O)N1CCCC1)N1CCN(C(=O)c2ccco2)CC1	117	114	110	111	107	i	i	0
C=CCn1c(C)cc(-c2csc(NCC)n2)c1C	102	84	84	116	98	+	i	0
COCCNc1nc(NCc2cccc(OC)c2)c2sc(-c3ccccc3)cc2n1	·	·	·	·	·	+	i	0
Cc1ccc(CC(CC(=O)O)C(=O)NC2CCCCC2)cc1 (stereo unspecified)	102	100	102	96	102	+	i	0
Cc1nn(C(=O)c2ccc([N+](=O)[O-])cc2)c(C)c1Br	96	101	99	104	98	+	i	0
COc1ccccc1CC1(C)NC(=O)N(CC(=O)N2CCc3ccccc3C2)C1=O (stereo unspecified)	105	105	104	92	103	i	i	0
Cc1ccc(-n2nnnc2Sc2nc([N+](=O)[O-])nn2C)cc1	107	101	105	104	104	+	i	0
COc1ccc(CN2CCNC(=O)C2CC(=O)NCc2csc(C(C)C)n2)c(OC)c1 (stereo unspecified)	109	87	102	104	100	·	·	·
Cc1nc2sc3c(c2c2nnc(SCC(=O)NCc4ccco4)n12)CCCC3	99	90	99	113	98	i	·	·
CCCC(C)c1nc(C(N)=O)c2[nH]c(=O)n(-c3ccc(OC)cc3OC)c2n1 (stereo unspecified)	105	106	103	107	109	i	·	·
O=C(NCCc1ccc(Cl)cc1)C1CCN(S(=O)(=O)N2CCCCC2)CC1	106	108	104	102	101	i	·	·
CN(c1cc2c(c3c1ccn3C)C1CCC2O1)C1CCCCC1 (stereo unspecified)	·	·	·	·	·	i	·	·
C[C@]12C=CC(=O)C=C1CC[C@@H]1[C@@H]2[C@@H](O)C[C@@]2(C)[C@H]1CC[C@]2(O)C(=O)COC(=O)CCC(=O)NCCc1ccc(O)cc1	100	102	105	99	111	i	·	·
CC1CCC(=C(C#N)c2nc(-c3cc4ccccc4oc3=O)cs2)CC1 (stereo unspecified)	107	109	107	98	115	i	·	·
CSCCC1NC(=O)N(CC(=O)Nc2ccc3c(c2)OCCO3)C1=O (stereo unspecified)	99	104	97	98	103	i	·	·
COc1cccc(C(=O)COC(=O)C(C)N2C(=O)c3ccccc3C2=O)c1 (stereo unspecified)	96	91	97	99	99	i	i	0
CCOC(=O)c1cnn(-c2cc(C)c3ccccc3n2)c1N	104	97	93	86	95	+	i	1
COc1ccc(C=C(C#N)C(=O)c2ccccc2)cc1	·	·	·	·	·	i	·	·
CC(=O)c1ccc(NC(=O)CSc2nnc(C3CC3)n2C)cc1	107	102	103	100	100	i	·	·
CCN1C(=O)/C(=C2/Sc3ccc(OC)cc3N2C)SC1=Nc1ccc(OC)cc1	83	·	87	85	100	i	·	·
N#CCCSc1nc(N2CCOCC2)c2c(c1C#N)CCCC2	106	98	99	112	103	i	i	0
Cc1ccccc1OCC(=O)Nc1ccc(S(=O)(=O)Nc2onc(C)c2C)cc1	98	89	102	87	106	i	·	·
CN(C)c1nc(N(C)C)nc(N2CCCCC2)n1	94	90	94	98	95	i	·	·

Screening data (PubChem)
